# Data: paper PMC7862700, “An all-to-all approach to the identification of sequence-specific readers for epigenetic DNA modifications on cytosine”
# Columns and labels:
# Test in all cases: DAPPL (digital affinity profiling via proximity ligation, sequencing); 10 mM Tris-HCl pH 7.5, 50 mM NaCl, 1 mM DTT, 4% glycerol, room temperature, 30 min; GST-TFs on glutathione beads, 16-mer random dsDNA library, 0.1% formaldehyde crosslink after washing; high values mean tight binding
# Conditions in all cases: protein: recombinant; tags: N-terminal GST; dsDNA, one strand shown
# FLI1 = target: T1, FLI1 (Homo sapiens, UniProt Q01543 1-452)
# T1 sequence: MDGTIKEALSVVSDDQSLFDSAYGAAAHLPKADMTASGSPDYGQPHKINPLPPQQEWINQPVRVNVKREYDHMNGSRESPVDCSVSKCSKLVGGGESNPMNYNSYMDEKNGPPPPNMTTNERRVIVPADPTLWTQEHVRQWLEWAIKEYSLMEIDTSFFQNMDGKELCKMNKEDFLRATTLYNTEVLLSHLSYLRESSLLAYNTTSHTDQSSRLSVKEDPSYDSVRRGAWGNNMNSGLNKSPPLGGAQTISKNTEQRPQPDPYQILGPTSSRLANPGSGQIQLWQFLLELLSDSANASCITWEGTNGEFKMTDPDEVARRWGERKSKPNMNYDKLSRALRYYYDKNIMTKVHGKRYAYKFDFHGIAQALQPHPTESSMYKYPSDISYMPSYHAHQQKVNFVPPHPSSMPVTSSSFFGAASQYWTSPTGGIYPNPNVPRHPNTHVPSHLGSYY
# Summary of the method: (§1)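 After expression in yeast as GST fusions, human transcription factors were bound to glutathione beads, DNA-barcoded and mixed with a tag-only sample. The pools were incubated with 200 nmole of a 16-mer random double-stranded DNA library in Tris/NaCl/DTT/glycerol buffer (30 min, room temperature), washed and crosslinked with 0.1% formaldehyde. Proximity ligation with BsaI/T4 ligase ran for 1 h at 37 °C, before PCR amplification and sequencing on an Illumina NextSeq500. Binding signal is a hexamer's read frequency for a factor divided by its frequency for the tag-only sample.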
# ELK1 = target: T2, ELK1 (Homo sapiens, UniProt P19419 1-428)
# T2 sequence: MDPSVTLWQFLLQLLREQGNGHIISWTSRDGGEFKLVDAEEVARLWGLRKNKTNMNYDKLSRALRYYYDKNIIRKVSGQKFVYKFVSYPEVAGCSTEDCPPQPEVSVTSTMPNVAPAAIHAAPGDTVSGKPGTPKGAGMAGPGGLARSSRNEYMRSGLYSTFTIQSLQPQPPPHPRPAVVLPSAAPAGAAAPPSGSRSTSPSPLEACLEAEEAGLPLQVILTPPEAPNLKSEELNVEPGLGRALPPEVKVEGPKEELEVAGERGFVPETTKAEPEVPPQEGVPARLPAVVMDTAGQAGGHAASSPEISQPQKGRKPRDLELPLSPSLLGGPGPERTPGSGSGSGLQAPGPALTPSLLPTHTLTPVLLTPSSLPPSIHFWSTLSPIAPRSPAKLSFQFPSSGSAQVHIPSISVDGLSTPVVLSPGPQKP
# Summary of the method: as §1
# GABPA = target: T3, GABPA (Homo sapiens, UniProt Q06546 1-454)
# T3 sequence: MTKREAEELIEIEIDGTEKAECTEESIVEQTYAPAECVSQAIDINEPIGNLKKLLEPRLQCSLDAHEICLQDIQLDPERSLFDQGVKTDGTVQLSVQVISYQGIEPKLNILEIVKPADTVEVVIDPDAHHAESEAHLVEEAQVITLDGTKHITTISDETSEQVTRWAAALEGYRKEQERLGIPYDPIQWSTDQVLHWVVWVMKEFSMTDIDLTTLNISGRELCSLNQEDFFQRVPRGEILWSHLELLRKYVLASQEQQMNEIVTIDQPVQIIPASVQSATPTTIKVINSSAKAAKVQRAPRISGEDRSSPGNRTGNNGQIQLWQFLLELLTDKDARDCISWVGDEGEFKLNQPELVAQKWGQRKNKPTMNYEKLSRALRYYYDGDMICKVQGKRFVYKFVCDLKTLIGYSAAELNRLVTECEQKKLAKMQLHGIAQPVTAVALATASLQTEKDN
# Summary of the method: as §1
# ERG = target: T4, ERG (Homo sapiens, UniProt P11308 1-479)
# T4 sequence: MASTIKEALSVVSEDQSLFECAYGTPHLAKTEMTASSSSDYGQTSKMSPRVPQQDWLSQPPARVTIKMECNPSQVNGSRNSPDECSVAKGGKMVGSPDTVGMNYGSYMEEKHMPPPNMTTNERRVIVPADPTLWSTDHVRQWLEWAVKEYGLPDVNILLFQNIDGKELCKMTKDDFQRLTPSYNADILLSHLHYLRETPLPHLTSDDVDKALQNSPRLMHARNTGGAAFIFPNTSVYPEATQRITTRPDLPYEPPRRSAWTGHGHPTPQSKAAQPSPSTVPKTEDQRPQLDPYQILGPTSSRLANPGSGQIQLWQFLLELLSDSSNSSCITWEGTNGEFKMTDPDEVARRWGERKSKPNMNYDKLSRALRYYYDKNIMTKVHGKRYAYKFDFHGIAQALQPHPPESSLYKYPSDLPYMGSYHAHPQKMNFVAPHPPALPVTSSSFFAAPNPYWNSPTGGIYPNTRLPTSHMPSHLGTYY
# Summary of the method: as §1
# ELF1 = ELF1 (Homo sapiens, UniProt P32519 1-619)
# Sequence of ELF1 (P32519 whole entry): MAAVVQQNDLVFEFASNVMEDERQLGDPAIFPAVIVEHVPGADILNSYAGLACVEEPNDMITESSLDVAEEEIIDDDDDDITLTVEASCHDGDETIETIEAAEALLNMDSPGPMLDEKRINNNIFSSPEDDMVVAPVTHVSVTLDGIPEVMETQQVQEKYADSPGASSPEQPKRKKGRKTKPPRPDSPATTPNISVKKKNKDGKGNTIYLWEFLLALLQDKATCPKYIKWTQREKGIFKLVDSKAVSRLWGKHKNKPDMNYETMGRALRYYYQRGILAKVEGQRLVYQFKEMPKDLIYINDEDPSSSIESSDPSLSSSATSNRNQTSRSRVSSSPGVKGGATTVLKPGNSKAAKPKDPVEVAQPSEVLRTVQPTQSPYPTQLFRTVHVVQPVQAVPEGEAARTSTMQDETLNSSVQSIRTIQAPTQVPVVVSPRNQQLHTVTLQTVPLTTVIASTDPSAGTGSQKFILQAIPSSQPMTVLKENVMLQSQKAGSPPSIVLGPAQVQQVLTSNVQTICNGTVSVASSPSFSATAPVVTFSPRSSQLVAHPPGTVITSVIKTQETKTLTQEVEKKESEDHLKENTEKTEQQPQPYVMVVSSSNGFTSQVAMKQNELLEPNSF
# Summary of the method: as §1
# EHF = target: T5, EHF (Homo sapiens, UniProt Q9NZC4 1-300)
# T5 sequence: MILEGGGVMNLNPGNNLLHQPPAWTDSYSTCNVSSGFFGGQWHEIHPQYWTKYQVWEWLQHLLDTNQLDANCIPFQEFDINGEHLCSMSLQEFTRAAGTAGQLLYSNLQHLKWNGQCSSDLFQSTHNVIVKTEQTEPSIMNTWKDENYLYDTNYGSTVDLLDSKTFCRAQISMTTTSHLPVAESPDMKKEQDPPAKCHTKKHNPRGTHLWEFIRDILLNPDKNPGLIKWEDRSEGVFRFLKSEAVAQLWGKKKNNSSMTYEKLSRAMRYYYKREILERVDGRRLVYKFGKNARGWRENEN
# Summary of the method: as §1
# SPI1 = SPI1 (Homo sapiens, UniProt P17947 1-270)
# Summary of the method: as §1
# SPIB = SPIB (Homo sapiens, UniProt Q01892 1-262)
# Sequence of SPIB (Q01892 whole entry): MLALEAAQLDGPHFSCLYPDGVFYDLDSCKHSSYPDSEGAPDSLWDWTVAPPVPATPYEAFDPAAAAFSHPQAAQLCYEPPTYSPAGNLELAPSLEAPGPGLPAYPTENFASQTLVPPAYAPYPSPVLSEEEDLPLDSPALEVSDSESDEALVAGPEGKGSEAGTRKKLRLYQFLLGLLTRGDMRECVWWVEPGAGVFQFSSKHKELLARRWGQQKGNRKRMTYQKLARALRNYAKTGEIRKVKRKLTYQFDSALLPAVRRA
# Summary of the method: as §1
# ELK3 = target: T6, ELK3 (Homo sapiens, UniProt P41970 1-407)
# T6 sequence: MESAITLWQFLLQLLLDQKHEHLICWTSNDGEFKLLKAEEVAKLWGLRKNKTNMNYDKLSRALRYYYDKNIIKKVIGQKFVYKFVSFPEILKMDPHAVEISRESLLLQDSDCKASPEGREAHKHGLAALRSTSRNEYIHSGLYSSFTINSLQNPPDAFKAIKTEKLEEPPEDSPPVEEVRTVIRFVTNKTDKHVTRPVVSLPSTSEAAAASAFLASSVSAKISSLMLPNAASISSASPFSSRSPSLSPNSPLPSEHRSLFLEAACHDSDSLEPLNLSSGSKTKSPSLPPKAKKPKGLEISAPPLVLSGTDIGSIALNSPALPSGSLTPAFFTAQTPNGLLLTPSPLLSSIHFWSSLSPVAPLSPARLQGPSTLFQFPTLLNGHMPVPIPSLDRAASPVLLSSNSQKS
# Summary of the method: as §1
# FEV = target: T7, FEV (Homo sapiens, UniProt Q99581 1-238)
# T7 sequence: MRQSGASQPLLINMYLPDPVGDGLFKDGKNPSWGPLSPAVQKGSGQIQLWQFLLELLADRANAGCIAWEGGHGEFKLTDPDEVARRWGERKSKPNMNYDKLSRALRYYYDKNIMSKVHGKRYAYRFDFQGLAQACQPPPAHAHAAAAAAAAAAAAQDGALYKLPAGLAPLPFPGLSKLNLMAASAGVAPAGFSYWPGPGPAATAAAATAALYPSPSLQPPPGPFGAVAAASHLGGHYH
# Summary of the method: as §1
# ETV5 = ETV5 (Homo sapiens, UniProt P41161 1-510)
# Sequence of ETV5 (P41161 whole entry): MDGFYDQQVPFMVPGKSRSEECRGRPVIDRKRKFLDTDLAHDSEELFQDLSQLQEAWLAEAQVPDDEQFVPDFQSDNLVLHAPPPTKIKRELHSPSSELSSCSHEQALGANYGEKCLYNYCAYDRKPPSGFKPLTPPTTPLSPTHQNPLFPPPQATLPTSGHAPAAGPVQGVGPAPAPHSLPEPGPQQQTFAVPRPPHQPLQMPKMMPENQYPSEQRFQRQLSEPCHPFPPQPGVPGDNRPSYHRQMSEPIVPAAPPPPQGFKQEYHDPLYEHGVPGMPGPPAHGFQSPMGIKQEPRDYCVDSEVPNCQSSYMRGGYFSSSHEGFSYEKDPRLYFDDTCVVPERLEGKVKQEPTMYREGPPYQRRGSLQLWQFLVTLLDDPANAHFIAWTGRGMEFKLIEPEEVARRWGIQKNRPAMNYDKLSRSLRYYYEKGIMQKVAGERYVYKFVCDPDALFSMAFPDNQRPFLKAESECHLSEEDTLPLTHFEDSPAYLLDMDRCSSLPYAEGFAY
# Summary of the method: as §1
# SPIC = target: T8, SPIC (Homo sapiens, UniProt Q8N5J4 1-248)
# T8 sequence: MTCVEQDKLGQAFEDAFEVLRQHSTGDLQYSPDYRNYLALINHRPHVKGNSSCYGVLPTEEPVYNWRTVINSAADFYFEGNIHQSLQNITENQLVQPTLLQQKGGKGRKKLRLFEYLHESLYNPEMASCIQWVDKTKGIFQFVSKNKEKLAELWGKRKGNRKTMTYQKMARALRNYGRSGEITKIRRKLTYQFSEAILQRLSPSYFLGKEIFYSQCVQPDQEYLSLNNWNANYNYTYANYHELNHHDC
# Summary of the method: as §1
# ELF4 = ELF4 (Homo sapiens, UniProt Q99607 1-663)
# Sequence of ELF4 (Q99607 whole entry): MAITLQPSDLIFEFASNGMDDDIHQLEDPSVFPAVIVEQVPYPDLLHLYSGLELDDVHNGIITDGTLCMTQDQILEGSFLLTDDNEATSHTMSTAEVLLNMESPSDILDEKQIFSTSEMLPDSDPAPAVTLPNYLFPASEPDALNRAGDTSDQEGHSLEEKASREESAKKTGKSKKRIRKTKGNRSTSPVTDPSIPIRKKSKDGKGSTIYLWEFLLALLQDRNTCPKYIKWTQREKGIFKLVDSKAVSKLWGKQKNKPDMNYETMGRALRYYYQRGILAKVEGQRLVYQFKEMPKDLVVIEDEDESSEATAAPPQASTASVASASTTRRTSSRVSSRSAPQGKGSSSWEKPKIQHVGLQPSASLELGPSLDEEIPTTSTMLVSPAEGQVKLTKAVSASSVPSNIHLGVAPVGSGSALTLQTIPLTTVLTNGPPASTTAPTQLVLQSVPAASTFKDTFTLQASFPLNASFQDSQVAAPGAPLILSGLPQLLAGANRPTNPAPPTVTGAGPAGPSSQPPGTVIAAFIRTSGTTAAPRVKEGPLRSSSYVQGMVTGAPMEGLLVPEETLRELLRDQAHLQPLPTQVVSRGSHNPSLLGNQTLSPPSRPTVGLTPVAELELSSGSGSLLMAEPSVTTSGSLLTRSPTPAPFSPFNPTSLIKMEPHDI
# Summary of the method: as §1
# ELK4 = target: T9, ELK4 (Homo sapiens, UniProt P28324-2 1-405)
# T9 sequence: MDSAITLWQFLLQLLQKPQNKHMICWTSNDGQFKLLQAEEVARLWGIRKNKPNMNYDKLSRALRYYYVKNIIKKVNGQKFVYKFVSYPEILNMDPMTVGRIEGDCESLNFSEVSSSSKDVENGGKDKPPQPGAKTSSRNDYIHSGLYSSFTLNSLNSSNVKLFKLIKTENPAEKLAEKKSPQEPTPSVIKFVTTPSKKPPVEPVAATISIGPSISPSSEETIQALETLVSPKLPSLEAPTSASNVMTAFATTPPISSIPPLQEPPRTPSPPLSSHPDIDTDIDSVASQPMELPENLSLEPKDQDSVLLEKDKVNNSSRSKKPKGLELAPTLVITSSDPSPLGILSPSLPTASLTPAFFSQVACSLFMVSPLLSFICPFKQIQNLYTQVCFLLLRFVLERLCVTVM
# Summary of the method: as §1
# ETV2 = target: T10, ETV2 (Homo sapiens, UniProt O00321 1-342)
# T10 sequence: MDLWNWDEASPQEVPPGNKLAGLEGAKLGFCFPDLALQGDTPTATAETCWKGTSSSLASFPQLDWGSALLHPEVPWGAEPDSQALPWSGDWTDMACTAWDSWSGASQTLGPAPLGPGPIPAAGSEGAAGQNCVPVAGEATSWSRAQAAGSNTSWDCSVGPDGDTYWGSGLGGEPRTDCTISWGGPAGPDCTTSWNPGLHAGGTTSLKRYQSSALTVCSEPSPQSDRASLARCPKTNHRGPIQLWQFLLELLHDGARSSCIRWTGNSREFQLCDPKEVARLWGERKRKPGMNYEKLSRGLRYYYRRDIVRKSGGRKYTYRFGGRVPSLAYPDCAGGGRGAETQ
# Summary of the method: as §1
# ELF3 = target: T11, ELF3 (Homo sapiens, UniProt P78545 1-371)
# T11 sequence: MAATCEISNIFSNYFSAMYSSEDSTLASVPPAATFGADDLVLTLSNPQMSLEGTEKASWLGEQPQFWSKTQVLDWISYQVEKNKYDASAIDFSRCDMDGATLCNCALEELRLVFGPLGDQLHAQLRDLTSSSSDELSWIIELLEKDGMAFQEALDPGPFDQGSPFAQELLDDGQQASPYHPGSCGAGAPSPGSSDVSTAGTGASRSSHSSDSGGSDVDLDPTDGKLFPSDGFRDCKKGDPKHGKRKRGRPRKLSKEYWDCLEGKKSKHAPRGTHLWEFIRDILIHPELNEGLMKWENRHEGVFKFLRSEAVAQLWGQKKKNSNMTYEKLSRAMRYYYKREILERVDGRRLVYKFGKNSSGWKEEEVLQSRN
# Summary of the method: as §1
# CRX = CRX (Homo sapiens, UniProt O43186 1-299)
# Sequence of CRX (O43186 whole entry): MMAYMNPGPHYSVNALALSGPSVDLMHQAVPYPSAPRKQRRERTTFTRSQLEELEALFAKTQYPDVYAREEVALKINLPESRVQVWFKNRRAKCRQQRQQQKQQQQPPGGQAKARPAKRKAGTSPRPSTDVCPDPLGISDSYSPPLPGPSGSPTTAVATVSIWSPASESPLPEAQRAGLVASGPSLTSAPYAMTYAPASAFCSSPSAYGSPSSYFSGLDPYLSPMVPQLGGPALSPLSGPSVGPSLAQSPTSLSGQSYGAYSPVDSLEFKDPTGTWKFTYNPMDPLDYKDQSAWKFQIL
# Summary of the method: as §1
sequence,measurement,setting,value
ACCGCT,binding signal,FLI1,"1.09 fold enrichment (6-mer frequency, TF over GST control)"
same,binding signal,ELK1,"1.12 fold enrichment (6-mer frequency, TF over GST control)"
same,binding signal,GABPA,"1.14 fold enrichment (6-mer frequency, TF over GST control)"
same,binding signal,ERG,"1.1 fold enrichment (6-mer frequency, TF over GST control)"
same,binding signal,ELF1,"1.07 fold enrichment (6-mer frequency, TF over GST control)"
same,binding signal,EHF,"1.09 fold enrichment (6-mer frequency, TF over GST control)"
same,binding signal,SPI1,"1.03 fold enrichment (6-mer frequency, TF over GST control)"
same,binding signal,SPIB,"1.15 fold enrichment (6-mer frequency, TF over GST control)"
same,binding signal,ELK3,"1.05 fold enrichment (6-mer frequency, TF over GST control)"
same,binding signal,FEV,"1.17 fold enrichment (6-mer frequency, TF over GST control)"
same,binding signal,ETV5,"1.1 fold enrichment (6-mer frequency, TF over GST control)"
same,binding signal,SPIC,"1.13 fold enrichment (6-mer frequency, TF over GST control)"
same,binding signal,ELF4,"1.14 fold enrichment (6-mer frequency, TF over GST control)"
same,binding signal,ELK4,"1.18 fold enrichment (6-mer frequency, TF over GST control)"
same,binding signal,ETV2,"1.07 fold enrichment (6-mer frequency, TF over GST control)"
same,binding signal,ELF3,"1.19 fold enrichment (6-mer frequency, TF over GST control)"
same,binding signal,CRX,"1.01 fold enrichment (6-mer frequency, TF over GST control)"
